Measurements as given in PubChem BioAssay (Tox21).
Records with an inconclusive call do not appear. Activity calls are given as the source filed them. Unless noted, calls follow the shape of the dose curve; as a rule, active = well fitted curve in the direction sought with a large enough effect in the repeat runs; inconclusive = weak or mixed curves; inactive = no such curve, though single readings can be large; an effect the other way counts as inactive or inconclusive.

Legend:
[1] = qHTS assay to identify aromatase inhibitors - cell viability counter screen (AID 743084);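 also: cells stimulated with testosterone during compound exposure; nearly all actives have a fitted effect of over 55% in size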
[2] = biological target: Aryl hydrocarbon receptor (Homo sapiens) (UniProt P35869); assay: qHTS assay to identify small molecule that activate the aryl hydrocarbon receptor (AhR) signaling pathway (AID 743085); also: nearly all actives have a fitted effect of over 15% in size; also: potency is read from the fitted curve at half-maximal effect;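 as to activation: HG2L7.5c1 human HepG2 liver cells with stably integrated DRE-driven firefly reporter; series mostly up to about 70 µM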
Procedure, shortened: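 Cell line HG2L7.5c1 (human hepatoma, 20× DRE-luc). Plated, 5 h 37C, compound/DMSO added, 24 h 37C. CellTiter-Fluor 30 min 37C → fluorescence; then ONE-Glo 30 min RT → luminescence.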

[3] = qHTS assay to identify small molecule that activate the aryl hydrocarbon receptor (AhR) signaling pathway - cell viability counter screen (AID 743086);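 also: HepG2 liver cells carrying the AhR DRE luciferase reporter; series mostly up to about 70 µM; nearly all actives have a fitted effect of over 45% in size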
Procedure, shortened: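 Cytotoxicity counter screen: CellTiter-Fluor signal (30 min, 37 C) in 4000 HepG2 cells/well carrying the DRE-luciferase reporter, following 24 h compound exposure at 37 C.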

[4] = biological target: Peroxisome proliferator-activated receptor gamma (Homo sapiens) (UniProt P37231); assay: qHTS assay to identify small molecule agonists of the peroxisome proliferator-activated receptor gamma (PPARg) signaling pathway (AID 743094; active = well fitted activation curve with a large enough effect in the signal ratio in the repeat runs, not every such curve was filed as active; the % refers to the signal ratio)
Procedure, shortened: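 Agonist activity was taken from a beta-lactamase reporter (FRET substrate, 1 h at room temperature) in HEK293H cells carrying a PPARg UAS-bla construct. Compounds in DMSO were incubated 17 h at 37C after a 5 h cell pre-incubation.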

[5] = biological target: Peroxisome proliferator-activated receptor gamma (Homo sapiens) (UniProt P37231); assay: qHTS assay to identify small molecule antagonists of the peroxisome proliferator-activated receptor gamma (PPARg) signaling pathway (AID 743191; calls by dose curve; also: series mostly up to about 63 µM; nearly all actives have a fitted effect of over 30% in size)
Procedure, shortened: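 Beta-lactamase reporter under UAS control in HEK293H PPARg-bla cells; compound treatment 17 h at 37C. Read-out: fluorescence intensity after 1 h room-temperature incubation with LiveBLAzer B/G FRET substrate.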

[6] = qHTS assay to identify small molecule antagonists of the peroxisome proliferator-activated receptor gamma (PPARg) signaling pathway - cell viability counter screen (AID 743194); also: nearly all actives have a fitted effect of over 55% in size
Procedure, shortened: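 Viability was measured as CellTiter-Glo luminescence in GeneBLAzer PPARg UAS-bla HEK293H cells. These cells had been exposed 17 h at 37 C to compounds together with rosiglitazone at 50 nM final, with the beta-lactamase readout taken in the same wells.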

[7] = qHTS assay for small molecule agonists of the antioxidant response element (ARE) signaling pathway (AID 743202; active = well fitted activation curve with a large enough effect in the signal ratio in the repeat runs, not every such curve was filed as active; the % refers to the signal ratio)
Procedure, shortened: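 Beta-lactamase reporter activity, read as fluorescence intensity, reflects ARE/Nrf2 pathway induction in HepG2 cells after 16 h compound exposure at 37 C; substrate loading was 2 h at room temperature.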

[8] = qHTS assay for small molecule agonists of the antioxidant response element (ARE) signaling pathway - cell viability counter screen (AID 743203; calls by dose curve; also: nearly all actives have a fitted effect of over 55% in size)
Procedure, shortened: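 Viability counter screen: CellTiter-Glo luminescence, read after 30 min at room temperature, in ARE-bla HepG2 wells. Compound exposure lasted 16 h at 37C/5% CO2, following a 5 h pre-incubation of the cells after plating.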

[9] = qHTS assay for small molecule activators of the heat shock response signaling pathway (AID 743210; active = well fitted activation curve with a large enough effect in the signal ratio in the repeat runs, with a control signal flat, not every such curve was filed as active; the % refers to the signal ratio;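 also: HeLa cells with beta-lactamase reporter driven by heat shock elements; series mostly up to about 63 µM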)
Procedure, shortened: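 Fluorescence from a cleaved B/G FRET substrate (2.5 h, room temp) reports HSE-driven beta-lactamase in HeLa cells treated 5 h at 37 C with DMSO-dissolved compounds.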

[10] = qHTS assay to identify small molecule agonists of the peroxisome proliferator-activated receptor delta (PPARd) signaling pathway - cell viability counter screen (AID 743211); also: nearly all actives have a fitted effect of over 55% in size
Procedure, shortened: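 HEK293H PPARd-bla, 3000 cells/well; 5 h preincubation 37C/5% CO2; cpd in DMSO, 17 h 37C; B/G FRET substrate 2 h RT; CellTiter-Glo 30 min RT, luminescence.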

[11] = qHTS assay to identify small molecule antagonists of the peroxisome proliferator-activated receptor delta (PPARd) signaling pathway - cell viability counter screen (AID 743213); also: nearly all actives have a fitted effect of over 50% in size
Procedure, shortened: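 CellTiter-Glo was added to PPARd-bla HEK293H wells following 17 h compound treatment in the presence of 300 nM L165041. Luminescence was recorded after 30 min at room temperature.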

[12] = biological target: Peroxisome proliferator-activated receptor delta (Homo sapiens) (UniProt Q03181); assay: qHTS assay to identify small molecule antagonists of the peroxisome proliferator-activated receptor delta (PPARd) signaling pathway (AID 743215; active = well fitted inhibition curve with a large enough effect in the signal ratio in the repeat runs, not every such curve was filed as active; the % refers to the signal ratio;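 also: cells stimulated with agonist L165041 at 300 nM final during compound exposure; series mostly up to about 62 µM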)
Procedure, shortened: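 Agonist L165041 (300 nM final) added with compound to PPARd-bla HEK293H UAS-bla reporter cells; 17 h incubation at 37 C. Read-out: LiveBLAzer FRET substrate, 2 h at room temperature, fluorescence intensity.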

[13] = biological target: Bile acid receptor (Homo sapiens) (UniProt Q96RI1); assay: qHTS assay to identify small molecule antagonists of the farnesoid-X-receptor (FXR) signaling pathway (AID 743217; active = well fitted inhibition curve with a large enough effect in the signal ratio in the repeat runs, not every such curve was filed as active; the % refers to the signal ratio)
Procedure, shortened: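 Antagonist mode: chenodeoxycholic acid at 50 uM final stimulates a UAS-driven beta-lactamase reporter in HEK 293T FXR-bla cells during 16 h, 37C compound exposure. Read-out is FRET substrate fluorescence after 2 h at room temperature.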

[14] = qHTS assay to identify small molecule agonists of the farnesoid-X-receptor (FXR) signaling pathway - cell viability counter screen (AID 743218); also: nearly all actives have a fitted effect of over 45% in size
Procedure, shortened: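 Viability counter screen in the same wells: CellTiter-Glo luminescence, 30 min room-temperature incubation, measured after the beta-lactamase read. Cells were GeneBLAzer FXR-UAS-bla HEK 293T, compound-treated 16 h at 37C.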

[15] = qHTS assay to identify small molecule antagonists of the farnesoid-X-receptor (FXR) signaling pathway - cell viability counter screen (AID 743221; active = well fitted cell-killing curve with a large enough effect in the repeat runs, not every such curve was filed as active; also: nearly all actives have a fitted effect of over 50% in size)
Procedure, shortened: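 Luminescence from CellTiter-Glo measures cytotoxicity in GeneBLAzer FXR-UAS-bla HEK 293T cells. Cells were exposed to compounds with 50 uM chenodeoxycholic acid (final) for 16 h at 37 C, in wells also used for the reporter readout.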

[16] = qHTS assay for small molecule activators of the heat shock response signaling pathway - cell viability counter screen (AID 743209); also: nearly all actives have a fitted effect of over 50% in size
Procedure, shortened: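 Cytotoxicity counter screen run in the same wells as the heat-shock bla reporter assay: HeLa HSE-bla cells, 5 h compound exposure at 37 C, viability read by CellTiter-Glo luminescence.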

[17] = biological target: Peroxisome proliferator-activated receptor delta (Homo sapiens) (UniProt Q03181); assay: qHTS assay to identify small molecule agonists of the peroxisome proliferator-activated receptor delta (PPARd) signaling pathway (AID 743212; calls by dose curve;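 also: HEK293H cells with PPARd UAS beta-lactamase reporter GeneBLAzer system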)
Procedure, shortened: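 Steps: seed PPARd-bla HEK293H cells; incubate 5 h, 37 C, 5% CO2; add compounds in DMSO; incubate, 37 C; add LiveBLAzer B/G FRET substrate; hold 2 h at room temperature; measure fluorescence.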

[18] = biological target: Vitamin D3 receptor (Homo sapiens) (UniProt P11473); assay: qHTS assay to identify small molecule agonists of the vitamin D receptor (VDR) signaling pathway (AID 743222; calls by dose curve)
Procedure, shortened: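 Agonist mode, beta-lactamase reporter: fluorescence from LiveBLAzer B/G FRET substrate (2 h, room temperature) read after 16 h compound treatment at 37 C of VDR-bla cells, which were pre-incubated 4 h after seeding.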

[19] = biological target: Vitamin D3 receptor (Homo sapiens) (UniProt P11473); assay: qHTS assay to identify small molecule antagonists of the vitamin D receptor (VDR) signaling pathway (AID 743223; active = well fitted inhibition curve with a large enough effect in the signal ratio in the repeat runs, not every such curve was filed as active; the % refers to the signal ratio)
Procedure, shortened: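 Antagonist mode uses 1alpha,25-dihydroxyvitamin D3 at 3 nM final as stimulus. VDR-bla cells receive compounds in DMSO, incubate 16 h at 37C, then a beta-lactamase FRET substrate for 2 h at room temperature before fluorescence measurement.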
% is scaled to controls: 0 for no effect and ±100 for the full control effect.

Chain of Vitamin D3 receptor (Homo sapiens) (P11473 whole entry, looked up): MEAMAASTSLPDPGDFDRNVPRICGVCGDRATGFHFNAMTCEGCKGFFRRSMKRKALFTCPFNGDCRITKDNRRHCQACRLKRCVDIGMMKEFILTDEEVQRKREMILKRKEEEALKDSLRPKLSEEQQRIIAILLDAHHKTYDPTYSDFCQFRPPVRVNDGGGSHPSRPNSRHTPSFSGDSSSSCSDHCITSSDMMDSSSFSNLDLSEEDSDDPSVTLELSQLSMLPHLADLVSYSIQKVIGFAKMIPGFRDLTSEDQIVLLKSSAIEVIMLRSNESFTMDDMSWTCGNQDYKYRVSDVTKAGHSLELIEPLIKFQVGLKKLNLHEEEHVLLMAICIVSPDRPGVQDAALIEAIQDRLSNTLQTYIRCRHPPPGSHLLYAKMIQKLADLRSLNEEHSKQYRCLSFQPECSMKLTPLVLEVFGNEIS
Chain of Peroxisome proliferator-activated receptor delta (Homo sapiens) (Q03181 whole entry, looked up): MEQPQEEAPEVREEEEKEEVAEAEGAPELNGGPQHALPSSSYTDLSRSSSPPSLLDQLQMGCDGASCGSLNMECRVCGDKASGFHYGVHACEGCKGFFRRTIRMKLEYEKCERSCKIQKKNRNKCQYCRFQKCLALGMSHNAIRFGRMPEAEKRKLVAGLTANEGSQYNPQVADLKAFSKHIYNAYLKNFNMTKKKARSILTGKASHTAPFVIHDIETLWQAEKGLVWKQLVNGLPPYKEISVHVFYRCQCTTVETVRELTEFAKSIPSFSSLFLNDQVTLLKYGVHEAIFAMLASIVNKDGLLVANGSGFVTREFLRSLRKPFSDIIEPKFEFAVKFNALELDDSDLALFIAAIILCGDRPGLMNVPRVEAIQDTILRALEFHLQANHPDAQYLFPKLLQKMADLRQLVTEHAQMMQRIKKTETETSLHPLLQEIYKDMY
Chain of Peroxisome proliferator-activated receptor gamma (Homo sapiens) (P37231 whole entry, looked up): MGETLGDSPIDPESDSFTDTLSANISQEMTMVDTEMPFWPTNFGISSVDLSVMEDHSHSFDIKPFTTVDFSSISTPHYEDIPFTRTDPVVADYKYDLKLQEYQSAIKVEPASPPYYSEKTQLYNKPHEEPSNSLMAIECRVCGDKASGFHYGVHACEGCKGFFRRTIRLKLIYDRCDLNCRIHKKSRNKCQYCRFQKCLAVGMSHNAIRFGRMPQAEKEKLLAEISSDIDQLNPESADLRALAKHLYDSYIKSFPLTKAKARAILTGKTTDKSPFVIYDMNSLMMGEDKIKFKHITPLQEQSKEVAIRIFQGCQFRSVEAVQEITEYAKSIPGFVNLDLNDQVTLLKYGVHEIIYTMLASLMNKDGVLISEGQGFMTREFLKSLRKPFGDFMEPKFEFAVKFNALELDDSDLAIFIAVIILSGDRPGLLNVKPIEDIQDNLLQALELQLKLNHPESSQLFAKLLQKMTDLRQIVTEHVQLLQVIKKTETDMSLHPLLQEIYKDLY
Chain of Bile acid receptor (Homo sapiens) (Q96RI1 whole entry, looked up): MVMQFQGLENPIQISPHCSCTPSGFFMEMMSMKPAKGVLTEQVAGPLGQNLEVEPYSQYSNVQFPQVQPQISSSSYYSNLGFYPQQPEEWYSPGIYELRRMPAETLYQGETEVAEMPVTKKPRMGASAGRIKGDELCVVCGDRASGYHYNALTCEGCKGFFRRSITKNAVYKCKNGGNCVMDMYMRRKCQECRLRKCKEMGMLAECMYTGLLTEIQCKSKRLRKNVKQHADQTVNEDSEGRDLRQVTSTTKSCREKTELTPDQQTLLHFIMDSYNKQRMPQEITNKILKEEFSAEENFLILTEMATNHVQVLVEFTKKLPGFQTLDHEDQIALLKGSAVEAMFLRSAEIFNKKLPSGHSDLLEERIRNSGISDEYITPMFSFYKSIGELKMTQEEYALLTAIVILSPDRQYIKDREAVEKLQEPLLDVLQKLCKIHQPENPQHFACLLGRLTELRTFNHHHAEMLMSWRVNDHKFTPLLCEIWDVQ
Chain of Aryl hydrocarbon receptor (Homo sapiens) (P35869 whole entry, looked up): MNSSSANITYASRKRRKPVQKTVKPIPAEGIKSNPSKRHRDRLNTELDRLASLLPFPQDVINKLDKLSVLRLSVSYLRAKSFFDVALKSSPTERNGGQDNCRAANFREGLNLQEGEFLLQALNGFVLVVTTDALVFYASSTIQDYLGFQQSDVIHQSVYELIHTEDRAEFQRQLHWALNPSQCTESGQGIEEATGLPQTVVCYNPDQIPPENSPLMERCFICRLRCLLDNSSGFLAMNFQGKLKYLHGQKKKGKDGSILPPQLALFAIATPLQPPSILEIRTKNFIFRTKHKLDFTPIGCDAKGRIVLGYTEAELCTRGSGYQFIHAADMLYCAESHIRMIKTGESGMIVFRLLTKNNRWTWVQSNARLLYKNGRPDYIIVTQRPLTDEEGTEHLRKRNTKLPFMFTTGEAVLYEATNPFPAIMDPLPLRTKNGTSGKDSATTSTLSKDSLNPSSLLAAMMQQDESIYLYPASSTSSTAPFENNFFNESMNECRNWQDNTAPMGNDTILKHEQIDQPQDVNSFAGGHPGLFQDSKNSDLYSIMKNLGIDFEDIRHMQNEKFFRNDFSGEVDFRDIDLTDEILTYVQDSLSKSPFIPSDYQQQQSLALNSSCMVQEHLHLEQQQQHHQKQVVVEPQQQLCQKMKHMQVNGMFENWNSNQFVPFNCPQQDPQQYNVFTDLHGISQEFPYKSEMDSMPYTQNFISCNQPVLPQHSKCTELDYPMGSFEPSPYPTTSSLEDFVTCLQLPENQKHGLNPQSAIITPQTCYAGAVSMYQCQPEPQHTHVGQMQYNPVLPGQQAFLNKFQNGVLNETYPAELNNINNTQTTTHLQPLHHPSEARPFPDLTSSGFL

Cc1cc2c(cc1S(N)(=O)=O)S(=O)(=O)CCC2
inactive: Potency [1] | Potency [2] | Potency [3] | outcome [4] | Potency [5] | outcome [6] | Potency [7] | Potency [8] | outcome [9] | Potency [10] | Potency [11] | Potency [12] | outcome [13] | Potency [14] | Potency [15]

Cn1c(N)c(N=O)c(=O)n(C)c1=O
inactive: Potency [1] | Potency [3] | outcome [4] | Potency [5] | outcome [6] | Potency [7] | Potency [8] | outcome [16] | outcome [9] | Potency [10] | outcome [17] | Potency [11] | Potency [14] | Potency [15] | outcome [18] | outcome [19]
active: Potency [2] 25.1 µM

C[C@H](NC(CCc1ccccc1)C(=O)O)C(=O)N1CCC[C@H]1C(=O)O (some centres not stated)
inactive: Potency [1] | Potency [2] | Potency [3] | outcome [4] | Potency [5] | outcome [6] | Potency [7] | Potency [8] | outcome [16] | outcome [9] | outcome [17] | Potency [12] | Potency [14] | Potency [15] | outcome [18] | outcome [19]

C=C[Si](OC(=C)C)(OC(=C)C)OC(=C)C
inactive: Potency [1] | Potency [2] | Potency [3] | outcome [4] | Potency [5] | outcome [6] | Potency [7] | Potency [8] | outcome [16] | outcome [9] | Potency [10] | outcome [17] | Potency [12] | outcome [13] | Potency [14] | Potency [15] | outcome [18] | outcome [19]

COc1c(N2C[C@@H]3CCCN[C@@H]3C2)c(F)cc2c(=O)c(C(=O)O)cn(C3CC3)c12
inactive: Potency [1] | Potency [2] | Potency [3] | outcome [4] | Potency [5] | outcome [6] | Potency [7] | Potency [8] | outcome [16] | outcome [9] | Potency [10] | outcome [17] | Potency [11] | Potency [12] | outcome [13] | Potency [14] | Potency [15]

NCCCNCCSP(=O)(O)O
inactive: Potency [1] | Potency [2] | Potency [3] | outcome [4] | ratio activity, negative = inhibition [5] -8.68% [at 13.2 µM] | activity change, negative = cytotoxicity [6] -6.69% [at 13.2 µM] | activation [7] -5.66% [at 8.36 µM] | viability change, negative = cytotoxic [8] 1.31% [at 8.36 µM] | activity change, negative = cytotoxicity [16] 4.97% [at 13.2 µM] | activation [9] -0.51% [at 13.2 µM] | activity change, negative = cytotoxicity [10] 8.83% [at 13.2 µM] | activation [17] -0.031% [at 13.2 µM] | viability change, negative = cytotoxic [11] 1.09% [at 13.7 µM] | ratio activity, negative = inhibition [12] -0.162% [at 13.7 µM] | activity change, negative = inhibition [13] 5.47% [at 13.2 µM] | viability change, negative = cytotoxic [14] 7.81% [at 13.2 µM] | activity change, negative = cytotoxicity [15] 2.46% [at 13.2 µM]

CCCCCCCCCCCCCCCCC
inactive: Potency [1] | Potency [2] | Potency [3] | outcome [4] | Potency [5] | outcome [6] | Potency [7] | outcome [16] | outcome [9] | outcome [17] | Potency [11] | outcome [13] | Potency [14] | Potency [15] | outcome [18] | outcome [19]

CC(=O)OCC(CCn1cnc2cnc(N)nc21)COC(C)=O
inactive: Potency [1] | Potency [2] | Potency [3] | outcome [4] | Potency [5] | outcome [6] | Potency [7] | Potency [8] | outcome [16] | Potency [10] | outcome [17] | Potency [11] | Potency [14] | Potency [15] | outcome [18] | outcome [19]
